“And” between values parts separate entries of the source, which are not always exact repeats. Equal entries are not always repeated. In all, about 5,500 compounds went through this assay and about 2,000 (36%) were called active. Inconclusive results (about 18%) are left out. Cut-off read from the data, not from the text of the source: active = normalized growth mostly below about 0.91 (no sharp cut-off); inconclusive = no clear call, values can overlap the other calls; inactive = mostly above about 0.92. The list shows a part of the results.
Experiment: chemical genetic growth profiling, strain panel (AID 1159580);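 note: tested at 20 µM; growth read once vehicle control cultures reached saturation at 30 °C; 1 = growth at the plate median or of vehicle wells; lower values mean less growth of the strain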
Settings: growth OD

Measured: normalized growth

CC(COc1ccccc1)N(CCCl)Cc1ccccc1 (stereo unspecified)
inactive: S. cerevisiae deletion strains, locus YJR075W, strain HOC1, stronger effect = lower value 1.02 | S. cerevisiae deletion strains, locus YKL009W, strain mrt4, stronger effect = lower value 1.04 | S. cerevisiae deletion strains, locus YKL068W, stronger effect = lower value 1.02 | S. cerevisiae deletion strains, locus YKL085W, strain MDH1 (second series), stronger effect = lower value 1.01 | S. cerevisiae deletion strains, locus YKL085W, strain MDH1, stronger effect = lower value 1.01 | S. cerevisiae deletion strains, locus YKL160W, strain elf1, stronger effect = lower value 0.931 | S. cerevisiae deletion strains, locus YKL190W, strain CNB1, stronger effect = lower value 1.01 | S. cerevisiae deletion strains, locus YKR001C, strain vps1, stronger effect = lower value 0.996 | S. cerevisiae deletion strains, locus YKR026C, strain gcn3, stronger effect = lower value 0.985 | S. cerevisiae deletion strains, locus YKR091W, strain srl3, stronger effect = lower value 0.978 | S. cerevisiae deletion strains, locus YLL001W, strain dnm1, stronger effect = lower value 1.03 | S. cerevisiae deletion strains, locus YLL026W, stronger effect = lower value 0.976 | S. cerevisiae deletion strains, locus YLL041C, strain sdh2, stronger effect = lower value 0.979 | S. cerevisiae deletion strains, locus YLR039C, strain RIC1, stronger effect = lower value 0.939 | S. cerevisiae deletion strains, locus YLR058C, strain SHM2, stronger effect = lower value 1.01 | S. cerevisiae deletion strains, locus YLR102C, strain apc9, stronger effect = lower value 1.01 | S. cerevisiae deletion strains, locus YLR113W, strain HOG1, stronger effect = lower value 0.977 | S. cerevisiae deletion strains, locus YLR221C, strain rsa3, stronger effect = lower value 0.995 | S. cerevisiae deletion strains, locus YLR258W, strain gsy2, stronger effect = lower value 0.95 | S. cerevisiae deletion strains, locus YLR262C, strain YPT6 (second series), stronger effect = lower value 0.897 | S. cerevisiae deletion strains, locus YLR262C, strain YPT6, stronger effect = lower value 0.977 | S. cerevisiae deletion strains, locus YLR268W, strain sec22, stronger effect = lower value 1.04 | S. cerevisiae deletion strains, locus YLR320W, strain mms22, stronger effect = lower value 0.985 | S. cerevisiae deletion strains, locus YLR330W, strain CHS5, stronger effect = lower value 1.01 | S. cerevisiae deletion strains, locus YLR342W, strain FKS1 (second series), stronger effect = lower value 0.974 | S. cerevisiae deletion strains, locus YLR342W, strain FKS1, stronger effect = lower value 0.989 | S. cerevisiae deletion strains, locus YLR357W, strain rsc2, stronger effect = lower value 0.969 | S. cerevisiae deletion strains, locus YLR370C, strain arc18, stronger effect = lower value 0.963 | S. cerevisiae deletion strains, locus YLR371W, strain rom2, stronger effect = lower value 1.02 | S. cerevisiae deletion strains, locus YLR384C, strain iki3, stronger effect = lower value 0.999 | S. cerevisiae deletion strains, locus YLR418C, strain cdc73, stronger effect = lower value 0.97 | S. cerevisiae deletion strains, locus YML016C, strain PPZ1, stronger effect = lower value 1 | S. cerevisiae deletion strains, locus YML032C, strain rad52, stronger effect = lower value 1.02 | S. cerevisiae deletion strains, locus YML120C, strain ndi1, stronger effect = lower value 1.01 | S. cerevisiae deletion strains, locus YML124C, strain tub3, stronger effect = lower value 1.01 | S. cerevisiae deletion strains, locus YMR058W, strain fet3, stronger effect = lower value 0.95 | S. cerevisiae deletion strains, locus YMR078C, strain ctf18, stronger effect = lower value 1.02 | S. cerevisiae deletion strains, locus YMR125W, strain sto1, stronger effect = lower value 0.987 | S. cerevisiae deletion strains, locus YMR129W, stronger effect = lower value 0.959 | S. cerevisiae deletion strains, locus YMR205C, strain PFK2, stronger effect = lower value 0.969 | S. cerevisiae deletion strains, locus YMR223W, strain ubp8, stronger effect = lower value 0.99 | S. cerevisiae deletion strains, locus YMR231W, strain pep5, stronger effect = lower value 0.996 | S. cerevisiae deletion strains, locus YMR263W, strain SAP30, stronger effect = lower value 1.01 and 0.995 | S. cerevisiae deletion strains, locus YMR307W, strain GAS1, stronger effect = lower value 1.01 and 1 | S. cerevisiae deletion strains, locus YNL067W, strain RPL9B, stronger effect = lower value 1.03 | S. cerevisiae deletion strains, locus YNL128W, strain TEP1, stronger effect = lower value 1.01 | S. cerevisiae deletion strains, locus YNL153C, strain GIM3, stronger effect = lower value 1.02 | S. cerevisiae deletion strains, locus YNL175C, strain NOP13, stronger effect = lower value 0.996 | S. cerevisiae deletion strains, locus YNL183C, strain NPR1, stronger effect = lower value 0.919 | S. cerevisiae deletion strains, locus YNL197C, strain WHI3, stronger effect = lower value 1.01 | S. cerevisiae deletion strains, locus YNL209W, strain ssb2, stronger effect = lower value 0.953 | S. cerevisiae deletion strains, locus YNL224C, strain SQS1, stronger effect = lower value 0.984 | S. cerevisiae deletion strains, locus YNL233W, strain BNI4, stronger effect = lower value 1.01 | S. cerevisiae deletion strains, locus YNL248C, strain rpa49, stronger effect = lower value 0.894 | S. cerevisiae deletion strains, locus YNL250W, strain rad50, stronger effect = lower value 1 | S. cerevisiae deletion strains, locus YNL271C, strain bni1, stronger effect = lower value 1.01 | S. cerevisiae deletion strains, locus YNL298W, strain CLA4, stronger effect = lower value 1 | S. cerevisiae deletion strains, locus YNL307C, strain MCK1, stronger effect = lower value 1 | S. cerevisiae deletion strains, locus YNL322C, strain KRE1 (second series), stronger effect = lower value 0.923 | S. cerevisiae deletion strains, locus YNL322C, strain KRE1, stronger effect = lower value 1.01 | S. cerevisiae deletion strains, locus YNR049C, strain mso1, stronger effect = lower value 0.975 | S. cerevisiae deletion strains, locus YNR052C, strain pop2, stronger effect = lower value 1.01 | S. cerevisiae deletion strains, locus YOL006C, strain TOP1, stronger effect = lower value 1.07 | S. cerevisiae deletion strains, locus YOL012C, strain htz1 0.857 | S. cerevisiae deletion strains, locus YOL147C, strain pex11, stronger effect = lower value 1.01 | S. cerevisiae deletion strains, locus YOR001W, strain rrp6, stronger effect = lower value 0.996 | S. cerevisiae deletion strains, locus YOR061W, strain CKA2, stronger effect = lower value 1.01 | S. cerevisiae deletion strains, locus YOR069W, strain VPS5, stronger effect = lower value 1.01 | S. cerevisiae deletion strains, locus YOR070C, strain gyp1, stronger effect = lower value 0.979 | S. cerevisiae deletion strains, locus YOR080W, strain dia2, stronger effect = lower value 0.995 | S. cerevisiae deletion strains, locus YOR083W, strain WHI5 (second series), stronger effect = lower value 0.987 | S. cerevisiae deletion strains, locus YOR083W, strain WHI5, stronger effect = lower value 0.9 | S. cerevisiae deletion strains, locus YOR106W, strain vam3, stronger effect = lower value 0.89 | S. cerevisiae deletion strains, locus YOR136W, strain idh2, stronger effect = lower value 1 | S. cerevisiae deletion strains, locus YOR144C, strain elg1, stronger effect = lower value 1.02 | S. cerevisiae deletion strains, locus YOR184W, strain ser1, stronger effect = lower value 0.954 | S. cerevisiae deletion strains, locus YOR231W, strain MKK1, stronger effect = lower value 0.99 | S. cerevisiae deletion strains, locus YOR265W, strain rbl2, stronger effect = lower value 0.997 | S. cerevisiae deletion strains, locus YOR270C, strain vph1, stronger effect = lower value 0.838 | S. cerevisiae deletion strains, locus YOR290C, strain snf2, stronger effect = lower value 0.898 | S. cerevisiae deletion strains, locus YOR316C, strain cot1, stronger effect = lower value 1.02 | S. cerevisiae deletion strains, locus YPL051W, strain arl3, stronger effect = lower value 0.916 | S. cerevisiae deletion strains, locus YPL055C, strain LGE1, stronger effect = lower value 1 | S. cerevisiae deletion strains, locus YPL078C, strain atp4, stronger effect = lower value 0.926 | S. cerevisiae deletion strains, locus YPL106C, strain sse1, stronger effect = lower value 0.949 | S. cerevisiae deletion strains, locus YPL240C, strain hsp82, stronger effect = lower value 0.991 | S. cerevisiae deletion strains, locus YPL241C, strain CIN2, stronger effect = lower value 1 | S. cerevisiae deletion strains, locus YPL256C, strain CLN2, stronger effect = lower value 0.981 | S. cerevisiae deletion strains, locus YPR119W, strain clb2, stronger effect = lower value 1.02 | S. cerevisiae deletion strains, locus YPR141C, strain kar3, stronger effect = lower value 1.01 | S. cerevisiae deletion strains, locus YPR163C, strain tif3, stronger effect = lower value 1.02 | S. cerevisiae deletion strains, locus YPR167C, strain met16, stronger effect = lower value 1.02 | S. cerevisiae deletion strains, strain wtn01, stronger effect = lower value 1.03 | S. cerevisiae strains, strain wild type, stronger effect = lower value 1
active: S. cerevisiae deletion strains, locus YLR027C, strain aat2, stronger effect = lower value 0.924 | S. cerevisiae deletion strains, locus YNL071W, strain lat1, stronger effect = lower value 0.918

From PubChem BioAssay AID1159580 (chemical genetic matrix, 2015)
